In the library only some 3.3% were active in any assay of this set; here they are far more common.
Autofluor counter: flagged as autofluorescent in microsphere protease counterscreen; fluorescence intensity (test concentration not listed); AID 624483; hit rate 3.1% among 360,000; compound autofluorescence counterscreen, microsphere flow cytometry; active compounds read high; in the data active = fluorescence intensity above about 16000; inconclusive = no clear call, values can overlap the other calls
MazEF act: activators of E. coli MazEF toxin-antitoxin RNase, primary screen, biochemical, fluorescence, uHTS; Endoribonuclease toxin MazF (Escherichia coli (strain K12)), P0AE70; FAM/BHQ RNA-DNA oligo cleavage fluorescence, 5 h; activation, % at 20 µM; hit rate 0.32% among 350,000; AID 504720, 2011; in the data active = activation above about 50%
BoNT F protease: BoNT/F light chain protease inhibitors, primary screen, biochemical, flow cytometry, MLPCN library. inhibition, % at 10 µM. Multiplex microsphere protease cleavage assay. AID 588497, 2011. Botulinum neurotoxin type F light chain protease (Clostridium botulinum). hit rate 0.22% among 360,000; in the data active = inhibition above about 35%, passing the limit was not always enough; inconclusive = no clear call, values can overlap the other calls
BoNT-A LC inh2: BoNT/A light chain protease inhibitors, primary screen, biochemical, flow cytometry, MLPCN library | inhibition, % at 10 µM | AID 588499, 2011 | Botulinum neurotoxin type A light chain protease (Clostridium botulinum A str. ATCC 3502) | hit rate 0.17% among 360,000 | multiplex microsphere protease substrate cleavage
PriA SSB inh: inhibitors of Klebsiella pneumoniae PriA binding to SSB C-terminal tail, primary screen, biochemical, AlphaScreen. inhibition, % at 33 µM. PriA–SSB C-terminal tail interaction (Klebsiella pneumoniae). AID 1272365, 2023. AlphaScreen SSBct-PriA binding, biotinylated peptide. hit rate 0.6% among 430,000; in the data active = inhibition mostly above about 37%, no sharp cut-off; inactive = mostly below about 20%
Anthrax LF prot: Bacillus anthracis LF protease inhibitors, primary screen, biochemical, multiplex microsphere, MLPCN library | multiplex microsphere protease cleavage assay | inhibition, % at 10 µM | hit rate 0.12% among 360,000 | AID 588501, 2011
BoNTA LC inh 1: BoNT/A light chain protease inhibitors, confirmation, biochemical, flow cytometry, cherry pick 1 | shares compounds with BoNT F protease | inhibition, % at 10 µM | multiplex microsphere protease assay | hit rate 3% among 720 | AID 602139, 2011; in the data active = inhibition above about 32%
BoNTF LC inh 1: BoNT/F light chain protease inhibitors, confirmation, biochemical, flow cytometry, cherry pick 1; AID 602140, 2011; shares compounds with BoNT F protease; inhibition, % at 10 µM; multiplex microsphere protease cleavage assay; 720 tested, under 10 active; call rule not given here
Anthrax LF CP1: Bacillus anthracis LF protease inhibitors, confirmation, biochemical, multiplex microsphere, cherry pick 1; 720 tested, under 10 active; shares compounds with BoNT F protease; inhibition, % at 10 µM; multiplex microsphere protease cleavage assay; AID 602142, 2011; call rule not given here
Hits are given with their value; i = inactive; ? = inconclusive; nt = no result shown. Rule as the data show it, unless noted: active = inhibition above about 30%; inconclusive = no clear call, values can overlap the other calls; inactive = below that.

SMILES	Autofluor counter	MazEF act	BoNT F protease	BoNT-A LC inh2	PriA SSB inh	Anthrax LF prot	BoNTA LC inh 1	BoNTF LC inh 1	Anthrax LF CP1
CCN1CCc2nc3sc(C(=O)N4CCc5ccccc5C4)c(N)c3cc2C1	i	i	i	i	i	i	nt	nt	nt
Cc1csc(COc2ccc(C(=O)NCCCn3ncccc3=O)cc2)n1	nt	nt	nt	nt	i	nt	nt	nt	nt
O=C(Nc1ccc(CC(=O)N2CCOCC2)cc1)c1ccccc1C(F)(F)F	nt	nt	nt	nt	i	nt	nt	nt	nt
COc1ccc(OC)c(Nc2cc(C)nc3ccccc23)c1	i	i	i	i	i	i	nt	nt	nt
CCN1CCCc2cc(CCNC(=O)C(=O)NC(C)(C)C)ccc21	nt	nt	nt	nt	i	nt	nt	nt	nt
CCOC(=O)C1CCN(C(=O)c2ccc3nc(-c4ccc(OC)cc4)c(-c4ccc(OC)cc4)nc3c2)CC1	i	i	i	29.8	i	i	i	i	i
O=C(COC(=O)CCc1nc2ccccc2c(=O)[nH]1)Nc1ccccc1	i	i	i	i	i	i	nt	nt	nt
Cc1ccc(S(=O)(=O)Nc2cccc(-c3ccc4nnc(-c5cccnc5)n4n3)c2)s1	nt	nt	nt	nt	i	nt	nt	nt	nt
CCOC(=O)CC(=O)Nc1ccc(C(=O)OCC)cc1	i	i	?	i	i	i	nt	nt	nt
NC(=NOC(=O)c1ccccc1Cl)c1ccccc1	nt	nt	nt	nt	i	nt	nt	nt	nt
COc1ccc(CCCc2nnc(SCC(=O)Nc3nc(C)cs3)n2C)cc1	i	i	35.1	?	i	i	i	i	i
O=C(Nc1cc(SCCO)cc([N+](=O)[O-])c1)c1ccc(Br)o1	i	i	i	i	i	i	nt	nt	nt
CC(C)c1ccc2nc3sc(C(=O)N4CCc5ccccc5C4)c(N)c3cc2c1	i	i	i	i	i	i	i	i	i
COc1ccc(NS(=O)(=O)c2cccc(C(=O)Nc3ccccc3C(=O)O)c2)cc1	i	i	?	i	i	i	i	i	i
COC(=O)C1=C(C)NC(=O)NC1c1ccc(OC)c(OC)c1 (centres undefined)	i	i	i	i	nt	i	nt	nt	nt
C=CCOc1c(Br)cc(CNCCCN2CCOCC2)cc1OC	i	i	i	i	i	45.4	i	i	i
CCOC(=O)c1c(NC(=O)Nc2ccc(Cl)cc2)sc(C)c1C	27117	i	i	i	i	41.4	i	i	i
COc1ccccc1N1CCN(C[C@H](O)COc2ccc(-c3ccccc3)cc2)CC1	nt	nt	nt	nt	i	nt	nt	nt	nt
COC(CNC(=O)C(=O)Nc1ccc2c(c1)OCO2)c1ccsc1 (centres undefined)	nt	nt	nt	nt	i	nt	nt	nt	nt
Cc1ccc(N=c2scc(-c3ccc(Cl)cc3)n2CCN2CCOCC2)c(C)c1	nt	nt	nt	nt	i	nt	nt	nt	nt
O=C(O)CCCNC(=O)c1ccccc1C(=O)O	nt	nt	nt	nt	i	nt	nt	nt	nt
O=C(c1ccc(=O)[nH]n1)N1CC(Oc2nc3c(C(F)(F)F)cccc3s2)C1	nt	nt	nt	nt	i	nt	nt	nt	nt
Cc1cc2cc(CNC(=O)NC3CCCCC3)ccc2[nH]1	i	i	i	36.7	53.5	i	i	i	i
O=C(C(=C([O-])c1ccccc1)[n+]1ccc2ccccc2c1)c1ccc(Cl)cc1	nt	nt	nt	nt	i	nt	nt	nt	nt
CCN(C(=O)COc1nc(C)cc(C)c1C#N)c1ccccc1	i	i	i	i	i	37.5	i	i	i
SMILES	Autofluor counter	MazEF act	BoNT F protease	BoNT-A LC inh2	PriA SSB inh	Anthrax LF prot	BoNTA LC inh 1	BoNTF LC inh 1	Anthrax LF CP1
Cc1nn2c(c1-c1ccccc1)NC1=C(C(=O)CCC1)C2c1ccccc1 (centres undefined)	i	i	35.7	i	i	i	i	i	i
O=[N+]([O-])c1cccc(S(=O)(=O)N2CCCC2)c1	i	i	i	i	i	i	i	i	i
COc1ccc(-c2cc(-c3cccs3)nc3sc(C#N)c(N)c23)cc1	i	i	i	40.2	i	i	i	i	i
CN1CCCc2cc(C(CNC(=O)c3ccc(Br)o3)N(C)C)ccc21 (centres undefined)	nt	nt	nt	nt	i	nt	nt	nt	nt
CC(Sc1nccn1C)C(=O)Nc1ccc(C(N)=O)cc1 (centres undefined)	?	i	39.0	i	i	i	i	i	i
CC(CN1CCOCC1)C(=O)c1ccccc1 (centres undefined)	i	i	i	i	i	i	i	i	i
CC(=O)NCc1ccc2[nH]c(C)cc2c1	i	i	i	i	i	i	i	i	i
CCCCOc1ccc(C(=O)N2CCN(c3ccc(N4CCOCC4)nn3)CC2)cc1	?	i	59.2	i	i	i	i	i	i
CCOC(=O)c1cnc(SC2CC(=O)N(c3cccc(OC)c3)C2=O)nc1N (centres undefined)	i	i	i	i	i	i	i	i	i
COc1ccc2nc(NC(=O)CSC(C)C(=O)Nc3cc(C)on3)sc2c1 (centres undefined)	i	i	?	84.8	i	?	i	i	i
CCCCN(CC)C(=O)CSc1nc2n[nH]c(C)c2c(=N)n1-c1cccc(C)c1	i	i	i	i	i	i	nt	nt	nt
CSc1ccccc1NC(=O)Nc1cccc(F)c1	i	i	i	i	i	i	nt	nt	nt
CCn1c(SCC(=O)N2CCc3ccccc32)nnc1-c1ccncc1	i	i	i	i	i	i	nt	nt	nt
Cc1nnc(NC(=O)C2CCCO2)s1 (centres undefined)	i	i	i	i	i	i	nt	nt	nt
O=C(NCCn1ncc2c(=O)n(Cc3ccc([N+](=O)[O-])cc3)cnc21)C1CC1	nt	nt	nt	nt	i	nt	nt	nt	nt
CC(C)n1c2ccccc2c2nc3ccccc3nc21	i	i	i	54.8	i	i	i	i	i
Cc1ccc(C)c(N2C(=O)N(CC(=O)NCc3ccccc3)c3ccccc3S2(=O)=O)c1	nt	nt	nt	nt	i	nt	nt	nt	nt
COc1ccc(S(=O)(=O)N(C)C)cc1NC(=O)CCNC(=O)c1ccco1	i	i	41.1	i	i	i	i	i	i
COc1ccc(C(=O)c2sc3nc(C)cc(-c4cccs4)c3c2N)cc1	i	i	i	56.4	i	i	i	i	i
CCCOC1CCCN(Cc2nc(-c3cnccn3)no2)C1 (centres undefined)	i	i	34.9	i	i	i	i	i	i
NC(=O)c1ccc2ncsc2c1	nt	nt	nt	nt	i	nt	nt	nt	nt
Cc1cccc(CCNS(=O)(=O)c2ccc(S(=O)(=O)N3CCC(C)CC3)cc2)c1	i	i	i	i	i	i	i	i	i
O=S(=O)(NCC[C@H](O)C1CCOCC1)c1ccc2c(c1)CCCC2	nt	nt	nt	nt	i	nt	nt	nt	nt
COc1ccc(OC)c(-c2nc3cc4ccccc4cc3nc2-c2ccccc2)c1	i	i	i	62.5	i	i	34.1	i	i
COc1ccc(OC)c(-c2cc(C(=O)N(Cc3ccoc3)Cc3cccs3)n(C)n2)c1	nt	nt	nt	nt	i	nt	nt	nt	nt
CC(C)S(=O)(=O)c1cccc(-c2nnc(NC(=O)c3ccc4c(c3)OCO4)o2)c1	nt	nt	nt	nt	i	nt	nt	nt	nt

Assay outcomes from PubChem BioAssay.
